Here are results for two compounds from PubChem BioAssay AID504892 (The Scripps Research Institute Molecular Screening Center, 2011).

Values without a mark were called inactive. Calls of active or inactive are those of the source. The rule behind the calls is not given here.

This test concerns the target sn-1-specific diacylglycerol lipase ABHD11 (Homo sapiens) (UniProt Q8NFV4). Nature of the test: ABHD11 inhibitors, late-stage follow-up, gel-based ABPP, fluorescence, human isoform (AID 504892). As to conditions: human ABHD11 proteome; at 20 µM (top of the series) unless noted.

Chain of sn-1-specific diacylglycerol lipase ABHD11 (Homo sapiens) (Q8NFV4 whole entry, looked up, canonical isoform): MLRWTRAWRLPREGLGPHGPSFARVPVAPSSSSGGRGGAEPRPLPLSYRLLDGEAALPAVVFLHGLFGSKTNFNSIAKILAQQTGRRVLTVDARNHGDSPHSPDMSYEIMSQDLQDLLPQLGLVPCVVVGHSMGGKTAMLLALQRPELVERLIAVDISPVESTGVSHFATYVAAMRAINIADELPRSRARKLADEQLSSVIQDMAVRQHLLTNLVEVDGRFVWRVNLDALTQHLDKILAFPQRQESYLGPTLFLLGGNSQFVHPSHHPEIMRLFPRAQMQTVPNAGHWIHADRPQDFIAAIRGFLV

In the case of `CCC1CCCCN1C(=O)Oc1ccc([N+](=O)[O-])cc1` (configuration not stated), the inhibition was 0%.
As for `CCC1CCCCN1C(=O)n1ncc(C(O)(c2ccccc2)c2ccccc2)n1` (configuration not stated), the inhibition is 100% [at 0.15 µM] (active).

By inhibition is commonly meant the percentage by which the read-out fell short of the control.
